Values joined by “and” are separate entries in the source; they are usually repeats but may differ in a detail not shown here. Equal entries are not always repeated. Active and inactive are the calls of the source.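 How the source made its calls, unless noted: active means normalized viability below 100% at a tested concentration; inactive means the rest.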
Assays:
[1] = system: Aerobactin synthetase IucA (Klebsiella pneumoniae); assay: IucA aerobactin synthetase inhibitors, biochemical, Tocris library, absorbance (AID 1345561; call rule not given here;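 further: 100% = enzyme without compound and 0% = no enzyme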); details: purified IucA enzyme assay, absorbance (OD) read-out; stronger effect = lower value;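 tested at 8 µM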
[2] = sensitizers of A549 cells to miR-34 induction, primary screen, imaging, A549 dox-inducible miR-34, nuclei and caspase counts (AID 1347080;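 active means compounds whose cell count with miR-34 switched on is under 0.7 times the count with it off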); details: A549 miR-34 inducible, Hoechst nuclei count, 48 h
[3] = modifiers of HSF1 nuclear foci, imaging, Selleck Cancer Library (AID 1347162; in the data active means plate-normalised HSF1 focus index below about 0.46); details: human cells, at 10 µM; SSMD: measured here: HSF1 foci SSMD mean; cell count: measured here: cell number; plate-normalised HSF1 focus index: stronger effect = lower value
[4] = survival rescue of mitochondrial mutant cells in low glucose, primary screen, MELAS cybrids, Rieske KO mouse fibroblasts, CellTiter-Glo (AID 1508586;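 active means mean z-score across replicates of 1.96 or higher in either the MELAS or the Rieske mutant cell line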;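 further: z relative to plate mean and SD of compound and empty wells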)
[5] = ovarian cancer cell viability with rucaparib, profiling panel, oncology-focused library, rucaparib conditional (AID 1508598); details: patient-derived ovarian cancer cells, CellTiter-Glo viability, 144 h, stronger effect = lower value
[6] = viability rescue of complex I mutant cybrids, primary screen, cell-based, galactose medium, ATP luminescence (AID 1645843;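 active means z-score of at least 1.8 in each of two replicates, scored against plate mean and spread of sample wells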;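 further: positive z means more ATP and so rescue of galactose-driven cybrid death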); details: complex I mutant cybrid cells, 72 h, stronger effect = higher value
[7] = hESC survival regulators, cell-based (AID 493140; call rule not given here;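 further: cells exposed to compounds for four days before counting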); details: human embryonic stem cell survival screen; stronger effect = higher value
[8] = inhibitors of Cryptococcus chitosan production, flow cytometry, Cibacron Brilliant Red staining (AID 1347148; call rule not given here;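 further: compound exposure lasted three days at 37 degrees C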); details: Cryptococcus neoformans chitosan, stronger effect = lower value; at 10 µM unless noted
[9] = circadian clock period modulators, cell-based, LOPAC library, luminescence reporter (AID 2774; call rule not given here;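 further: values are relative to mean of DMSO wells on each plate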); details: circadian reporter cells, at 7 µM, actives lie on both sides
[10] = system: Hepatitis C virus NS3 helicase; assay: HCV NS3 helicase inhibitors, primary screen, biochemical, fluorescence polarization, LOPAC1280 library (AID 687035; in the data active means inhibition above about 37%); details: Purified HCV NS3 helicase, Cy5-dT15 ssDNA binding fluorescence polarization; stronger effect = higher value; concentration not given here
[11] = Cy5 fluorescence quenching or enhancement artefacts, artefact control for HCV NS3 helicase inhibitor project, biochemical, LOPAC1280 (AID 687037; call rule not given here); details: Cy5-DNA-NS3h complex fluorescence interference counterscreen
[12] = phospholipid biosynthesis inhibitors in animal cells, primary screen, cell-based, LOPAC library, screen 4 (AID 1347384; call rule not given here); details: phospholipid biosynthesis inhibition screen, at 10 µM
[13] = stronger effect = lower value, cell number ratio, induced over uninduced
[14] = measured here: relative caspase fold change +Dox/-Dox
[15] = measured here: total cells with miR-34 induction, stronger effect = lower value
[16] = measured here: total cells without miR-34 induction

## CC(NC(=O)c1ccccc1N=Cc1c(O)ccc2ccccc12)c1ccccc1 (centres undefined)
[1]
  remaining activity: 102% (inactive)
[2]; [13]
  fold change: 0.954 (inactive) and 0.917 (inactive)
[2]; [14]
  fold change: 0.477 and 1.5
[2]; [15]
  cell count: 7190 and 7160
[2]; [16]
  cell count: 7540 and 7810
[3]
  SSMD: 1.72
  cell count: 7320
  plate-normalised HSF1 focus index: 1.11 (inactive)
[4]; MELAS cybrid survival, CellTiter-Glo 48 h, stronger effect = higher value
  z-score: -0.168 (inactive)
[4]; Rieske KO mouse fibroblast survival, CellTiter-Glo 72 h
  z-score: -0.189
[5]; at 0.000305 µM, OCI-C5x cells, with rucaparib 10 µM, 100% = cells with rucaparib alone
  viability: 111% (inactive)
[5]; at 0.000305 µM, OCI-C5x cells, without rucaparib
  viability: 99.9% (active)
[5]; at 0.000305 µM, OCI-P5x cells, with rucaparib 20 µM, 100% = cells with rucaparib alone
  viability: 102% (inactive)
[5]; at 0.000305 µM, OCI-P5x cells, without rucaparib
  viability: 90.3% (active)
[5]; at 0.00122 µM, OCI-C5x cells, with rucaparib 10 µM, 100% = cells with rucaparib alone
  viability: 122% (inactive)
[5]; at 0.00122 µM, OCI-C5x cells, without rucaparib
  viability: 121% (inactive)
[5]; at 0.00122 µM, OCI-P5x cells, with rucaparib 20 µM, 100% = cells with rucaparib alone
  viability: 103% (inactive)
[5]; at 0.00122 µM, OCI-P5x cells, without rucaparib
  viability: 95.7% (active)
[5]; at 0.00488 µM, OCI-C5x cells, with rucaparib 10 µM, 100% = cells with rucaparib alone
  viability: 119% (inactive)
[5]; at 0.00488 µM, OCI-C5x cells, without rucaparib
  viability: 126% (inactive)
[5]; at 0.00488 µM, OCI-P5x cells, with rucaparib 20 µM, 100% = cells with rucaparib alone
  viability: 106% (inactive)
[5]; at 0.00488 µM, OCI-P5x cells, without rucaparib
  viability: 96.5% (active)
[5]; at 0.0195 µM, OCI-C5x cells, with rucaparib 10 µM, 100% = cells with rucaparib alone
  viability: 121% (inactive)
[5]; at 0.0195 µM, OCI-C5x cells, without rucaparib
  viability: 119% (inactive)
[5]; at 0.0195 µM, OCI-P5x cells, with rucaparib 20 µM, 100% = cells with rucaparib alone
  viability: 114% (inactive)
[5]; at 0.0195 µM, OCI-P5x cells, without rucaparib
  viability: 100% (active)
[5]; at 0.0781 µM, OCI-C5x cells, with rucaparib 10 µM, 100% = cells with rucaparib alone
  viability: 112% (inactive)
[5]; at 0.0781 µM, OCI-C5x cells, without rucaparib
  viability: 119% (inactive)
[5]; at 0.0781 µM, OCI-P5x cells, with rucaparib 20 µM, 100% = cells with rucaparib alone
  viability: 108% (inactive)
[5]; at 0.0781 µM, OCI-P5x cells, without rucaparib
  viability: 102% (inactive)
[5]; at 0.313 µM, OCI-C5x cells, with rucaparib 10 µM, 100% = cells with rucaparib alone
  viability: 116% (inactive)
[5]; at 0.313 µM, OCI-C5x cells, without rucaparib
  viability: 118% (inactive)
[5]; at 0.313 µM, OCI-P5x cells, with rucaparib 20 µM, 100% = cells with rucaparib alone
  viability: 108% (inactive)
[5]; at 0.313 µM, OCI-P5x cells, without rucaparib
  viability: 104% (inactive)
[5]; at 1.25 µM, OCI-C5x cells, with rucaparib 10 µM, 100% = cells with rucaparib alone
  viability: 116% (inactive)
[5]; at 1.25 µM, OCI-C5x cells, without rucaparib
  viability: 126% (inactive)
[5]; at 1.25 µM, OCI-P5x cells, with rucaparib 20 µM, 100% = cells with rucaparib alone
  viability: 115% (inactive)
[5]; at 1.25 µM, OCI-P5x cells, without rucaparib
  viability: 109% (inactive)
[5]; at 5 µM, OCI-C5x cells, with rucaparib 10 µM, 100% = cells with rucaparib alone
  viability: 105% (inactive)
[5]; at 5 µM, OCI-C5x cells, without rucaparib
  viability: 143% (inactive)
[5]; at 5 µM, OCI-P5x cells, with rucaparib 20 µM, 100% = cells with rucaparib alone
  viability: 112% (inactive)
[5]; at 5 µM, OCI-P5x cells, without rucaparib
  viability: 108% (inactive)
[6]
  z-score: 0.205 (inactive)

## CCCCCCCC/C=C\CCCCCCCC(N)=O
[7]
  survival: 102 (inactive)
[1]
  remaining activity: 107% (inactive)
[2]; [13]
  fold change: 0.955 (inactive) and 0.909 (inactive) and 1 (inactive)
[2]; [14]
  fold change: 1.2 and 0.885 and 0.621
[2]; [15]
  cell count: 5390 and 5900 and 8530
[2]; [16]
  cell count: 5650 and 6490 and 8490
[8]
  fold fluorescence: 4.91 (inactive)
[6]
  z-score: -0.84 (inactive)

## COc1ccc(CCN(C)CCc2ccc(OC)c(OC)c2)cc1OC
[9]
  period change: 0.045 h (inactive)
[10]
  inhibition: -1% (inactive)
[11]
  fluorescence ratio (interference): 1 (inactive)
[1]
  remaining activity: 104% (inactive)
[2]; [13]
  fold change: 0.949 (inactive) and 0.925 (inactive) and 0.899 (inactive)
[2]; [14]
  fold change: 1.08 and 1.5 and 0.778
[2]; [15]
  cell count: 8830 and 6070 and 8850
[2]; [16]
  cell count: 9310 and 6560 and 9840
[8]
  fold fluorescence: 2.96 [at 139.1 µM] (inactive)
[12]
  outcome: inactive
[6]
  z-score: -0.285 (inactive) and -0.27 (inactive)

## O=S(=O)(c1cccc2c(Cl)cccc12)N1CCCNCC1
[9]
  period change: 0.09 h (inactive)
[7]
  survival: 62 (inactive)
[10]
  inhibition: -2% (inactive)
[11]
  fluorescence ratio (interference): 1 (inactive)
[1]
  remaining activity: 97.3% (inactive)
[2]; [13]
  fold change: 1.19 (inactive) and 0.923 (inactive) and 0.938 (inactive)
[2]; [14]
  fold change: 1.59 and 1.07 and 1
[2]; [15]
  cell count: 6430 and 3010 and 7700
[2]; [16]
  cell count: 5390 and 3260 and 8210
[8]
  fold fluorescence: 11.9 [at 153.9 µM] (inactive)
[12]
  outcome: inactive
[6]
  z-score: -0.995 (inactive) and -0.78 (inactive)
